In assay [1] the target is Voltage-gated inwardly rectifying potassium channel KCNH2 (Homo sapiens) (UniProt Q12809). Nature of the assay: qHTS Assay for Small Molecule Inhibitors of the Human hERG Channel Activity (AID 588834).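 Also: top concentration of the series differs between compounds; % is scaled to controls: 0 for no effect and ±100 for the full control effect; lower thallium flux fluorescence means stronger hERG block; nearly all actives have a fitted effect of over 50% in size.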 The essentials:
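Concentration-response qHTS measuring drop in thallium-sensitive dye signal. U2OS cells carrying BacMam hERG; compound exposure ~10 min, then stimulation buffer and 2 min read at 1 sec intervals.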

A short description of assay [2]: qHTS assay for small molecule antagonists of peroxisome proliferator-activated receptor delta signaling (AID 588535; active = well fitted inhibition curve with a large enough effect in the signal ratio, with a control signal flat, not every such curve was filed as active; the % refers to the signal ratio;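 as to max response: cells co-treated with a PPAR-delta agonist as stimulator during compound exposure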). The conditions noted are these: HEK293T PPARd-UAS-bla, beta-lactamase FRET ratio, 18 h; 460 nm channel. Put shortly:
(§1)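 Reporter: UAS-bla under PPAR-delta response element, HEK293T host. Medium: 2% charcoal/dextran FBS. Dosing: titration, 18 hrs, 37 C. Detection: CCF4, 2 hrs RT, 405 ex/460 and 530 em.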

Assay [3] has as its target Peroxisome proliferator-activated receptor delta (Homo sapiens) (UniProt Q03181). Described as above. The essentials:
as §1

For assay [4], the target named is Peroxisome proliferator-activated receptor gamma (Homo sapiens) (UniProt P37231). Put plainly: qHTS assay for small molecule agonists of peroxisome proliferator-activated receptor gamma signaling (AID 588536; active = well fitted curve in the direction sought with a large enough effect in the signal ratio, with a control signal flat, not every such curve was filed as active; the % refers to the signal ratio;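 also: 0% = DMSO basal wells and 100% = rosiglitazone at 2 µM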). The essentials: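 HEK293 UAS-bla reporter line, 1% charcoal/dextran FBS; titration, 16 h, 37 C; CCF4 loading 2 h RT; fluorescence 460/530 nm. Normalized to rosiglitazone 2 uM = 100%, DMSO = 0%.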
On the technique in general: qHTS replaces the single test concentration by a dilution series.

Assay [5] has the same target. Nature of the assay: qHTS assay for small molecule antagonists of peroxisome proliferator-activated receptor gamma signaling (AID 588537; active = well fitted inhibition curve with a large enough effect in the signal ratio, with a control signal flat, not every such curve was filed as active; the % refers to the signal ratio;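 also: reporter cells co-stimulated with 50 nM rosiglitazone agonist during compound treatment; % of control where 0% means no effect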). The essentials:
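We seeded GeneBLAzer HEK293 reporter cells at 3000 per well, allowed 6-6.5 h attachment at 37 C, then co-treated with test compound titrations and 50 nM rosiglitazone overnight (16 h). Inhibition was quantified from 460/530 nm emission ratios.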

The nature of assay [6]: qHTS assay for small molecule agonists of retinoid X receptor alpha signaling (AID 588544; calls by dose curve;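 as to activation: 0% = DMSO basal wells and 100% = reference agonist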). The conditions noted are these: HEK293T RXRa-UAS-bla, beta-lactamase reporter, 18 h; 530 nm emission.
Assay [7] deals with Retinoic acid receptor RXR-alpha (Homo sapiens) (UniProt P19793). Described as above.
The target of assay [8] is Thyroid hormone receptor beta (Homo sapiens) (UniProt P10828). Put plainly: qHTS assay for small molecule agonists of thyroid hormone receptor beta signaling (AID 588545; calls by dose curve). The essentials: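 Agonist-mode beta-lactamase reporter assay, HEK 293 cells, 2% charcoal/dextran FBS; cells plated 4 hrs, compound 18 hrs at 37 C, CCF4 2 hrs RT. Normalized to 10 nM T3 (100%) and DMSO (0%); Hill fit gives EC50, efficacy.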

Assay [9] can be described thus: qHTS assay for small molecule antagonists of retinoid X receptor alpha signaling (AID 588546; active = well fitted inhibition curve with a large enough effect in the signal ratio, with a control signal flat, not every such curve was filed as active; the % refers to the signal ratio;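 also: cells stimulated with 9-cis-retinoic acid as agonist; % is scaled to controls: 0 for no effect and ±100 for the full control effect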). The conditions noted are these: HEK293T RXRa-UAS-bla, beta-lactamase ratio, antagonist mode; measured here: W530 green channel, cytotoxicity proxy. Put shortly:
(§2)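 Beta-lactamase reporter inhibition, read as CCF4 fluorescence ratio (ex 405, em 460/530 nm) after 2 h at RT. HEK293T UAS-bla cells, 2500/well, were stimulated with 9-cis-RA at 500 or 100 nM final alongside test compound for 18 h at 37 C.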

Assay [10] deals with Retinoic acid receptor RXR-alpha (Homo sapiens) (UniProt P19793). The description is as above. The conditions noted are these: HEK293T RXRa-UAS-bla, beta-lactamase ratio, antagonist mode. The essentials: as §2
Assay [11] has as its target Thyroid hormone receptor beta (Homo sapiens) (UniProt P10828). Put plainly: qHTS assay for small molecule antagonists of thyroid hormone receptor beta signaling (AID 588547; active = well fitted inhibition curve with a large enough effect in the signal ratio, with a control signal flat, not every such curve was filed as active; the % refers to the signal ratio;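 also: cells stimulated with 0.4 nM T3 agonist during compound exposure; series mostly up to about 77 µM; % is scaled to controls: 0 for no effect and ±100 for the full control effect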). The conditions noted are these: TR-UAS-bla HEK293, beta-lactamase ratio, antagonist mode, 18 h. The essentials:
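TR-UAS-bla GripTite HEK293 cells in 2% charcoal/dextran FBS medium were preincubated 4 h at 37 C, given compound (0.59 nM to 92 uM) plus 0.4 nM T3 (final) for 18 h, then CCF4 for 2 h at RT; Hill fit gave IC50.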

The target of assay [12] is Luciferin 4-monooxygenase (Photinus pyralis) (UniProt P08659). Put plainly: Biochemical firefly luciferase enzyme assay for NPC (AID 624030).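 Also: purified P. pyralis luciferase at 10 nM with luciferin and ATP substrate; series mostly up to about 59 µM; 0% = DMSO and -100% = full luciferase inhibition by PTC124 control; nearly all actives have a fitted effect of over 70% in size.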 The essentials:
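Counter-screen for direct inhibition of the luciferase enzyme by approved-drug library compounds, run at 10 nM enzyme in 50 mM Tris acetate (final). Luminescence was read within 5 min of enzyme-buffer addition and normalized to PTC124 versus DMSO (0%).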

Assay [13] is described as follows: S16 Schwann cell viability assay (CellTiter-Glo assay) (AID 624031).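 Also: series mostly up to about 58 µM; plate controls were DMSO-treated cells for no effect and cell-free wells for full effect; nearly all actives have a fitted effect of over 70% in size.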 Put shortly:
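This viability control uses native rat S16 Schwann cells grown in DMEM plus 10% FBS. After a 24 h compound treatment at 37 °C, CellTiter-Glo luminescence reports ATP content, scaled against DMSO-treated and cell-free wells.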
For orientation: ATP-based viability assays read luminescence as a measure of living cells.

Assay [14] is described as follows: S16 Schwann cell PMP22 intronic element firefly luciferase assay (AID 624032).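 Also: series mostly up to about 58 µM; plate controls were DMSO for no effect and PTC124 positive control mean for full effect; nearly all actives have a fitted effect of over 30% in size.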 The essentials: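 Rat S16 Schwann cells stably carrying a PMP22 intronic element-driven Fluc reporter were seeded overnight, then exposed to compounds for 24 h at 37 °C. Luminescence was normalized to PTC124 (positive control) and DMSO (0% activity).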
The target in assay [15] is Glucocorticoid receptor (Homo sapiens) (UniProt P04150). Put plainly: qHTS assay for small molecule agonists of glucocorticoid receptor signaling (AID 588532; active = well fitted curve in the direction sought with a large enough effect in the signal ratio, with a control signal flat; the % refers to the signal ratio;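 also: 100% = dexamethasone at 0.1 µM and 0% = DMSO only wells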). Particulars: HeLa MMTV-bla, beta-lactamase ratio, agonist, 18 h; stronger effect = higher value; percent of dexamethasone control, DMSO zero. Put shortly:
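Stimulation of a glucocorticoid response element-driven beta-lactamase gene was measured in HeLa cells. Responses were scaled between DMSO basal and 0.1 uM dexamethasone, then fitted for half-maximal stimulation.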

Assay [16] has the same target. Nature of the assay: qHTS assay for small molecule antagonists of glucocorticoid receptor signaling (AID 588533; active = well fitted inhibition curve with a large enough effect in the signal ratio, with a control signal flat, not every such curve was filed as active; the % refers to the signal ratio;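 also: cells stimulated with 2 nM dexamethasone as agonist; % is scaled to controls: 0 for no effect and ±100 for the full control effect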). Put shortly:
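Antagonist-mode qHTS: compound titrations added to GRE-bla HeLa cells, then dexamethasone 2 nM final; 18 h, 37 C. CCF4 FRET fluorescence normalized to dexamethasone and DMSO; IC50 from Hill fit.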

Assay [17] concerns the target Vitamin D3 receptor (Homo sapiens) (UniProt P11473). Put plainly: qHTS assay for small molecule antagonists of vitamin D receptor signaling (AID 588541; calls by dose curve;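 also: receptor activated by calcitriol during compound treatment; series mostly up to about 77 µM; % is scaled to controls: 0 for no effect and ±100 for the full control effect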). Put shortly: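 VDR-UAS-bla HEK293T cells (2000/well, 2% charcoal-stripped FBS) were treated with titrated compounds plus 1-alpha,25-dihydroxyvitamin D3 (50 nM or 3 nM final) for 16 h at 37 C. CCF4 beta-lactamase fluorescence was read; Hill fits gave IC50.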

The nature of assay [18]: S16 Schwann cell PMP22 intronic element beta-lactamase assay (AID 624044; calls by dose curve;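 also: 0% = DMSO and -100% = potassium clavulanate positive control; nearly all actives have a fitted effect of over 15% in size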). Put shortly:
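Rat S16 Schwann cells with beta-Lac driven by a PMP22 intronic element, compound-treated 24 h at 37 °C. LiveBLAzer FRET B/G read: 460 nm normalized to potassium clavulanate vs DMSO; 535 nm FRET as viability; concentration-effect curves classified.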

The nature of assay [19]: qHTS of Trypanosoma Brucei Inhibitors: LOPAC Validation (AID 624147). Also: 0% is about no effect. The essentials:
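Screened from lowest to highest concentration, compounds were pinned into TbPYK/substrate mixtures, and ADP (130 uM final) was added. Plates sat at room temperature for 45 min prior to Kinase-Glo Plus detection by luminescence.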

Assay [20] concerns the target Glucagon-like peptide 1 receptor (Homo sapiens) (UniProt P43220). Put plainly: qHTS of GLP-1 Receptor Agonists: LOPAC Validation (AID 624148).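 Also: 0% is about no effect; higher luminescence signal means agonism.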 Put shortly: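 HEK293 cells stably co-expressing a cAMP-responsive luciferase reporter and a hypersensitive GLP-1R were plated 12 h at 37 °C and exposed to compounds for 4-6 hr at 37 °C, 5% CO2. Luminescence was read 12 min after adding detection reagent.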

Each structure is given as a SMILES string. “And” between values parts separate entries of the source, which are not always exact repeats. Equal values may be shown once. Records with an inconclusive call do not appear. The source made the active and inactive calls. Unless noted, calls follow the shape of the dose curve; as a rule, active = well fitted curve in the direction sought with a large enough effect; inconclusive = small, poorly fitted or top-dose-only effect, or another doubt; inactive = no such curve, though single readings can be large; an effect the other way counts as inactive or inconclusive.

Sequence of Luciferin 4-monooxygenase (Photinus pyralis) (P08659 whole entry, looked up): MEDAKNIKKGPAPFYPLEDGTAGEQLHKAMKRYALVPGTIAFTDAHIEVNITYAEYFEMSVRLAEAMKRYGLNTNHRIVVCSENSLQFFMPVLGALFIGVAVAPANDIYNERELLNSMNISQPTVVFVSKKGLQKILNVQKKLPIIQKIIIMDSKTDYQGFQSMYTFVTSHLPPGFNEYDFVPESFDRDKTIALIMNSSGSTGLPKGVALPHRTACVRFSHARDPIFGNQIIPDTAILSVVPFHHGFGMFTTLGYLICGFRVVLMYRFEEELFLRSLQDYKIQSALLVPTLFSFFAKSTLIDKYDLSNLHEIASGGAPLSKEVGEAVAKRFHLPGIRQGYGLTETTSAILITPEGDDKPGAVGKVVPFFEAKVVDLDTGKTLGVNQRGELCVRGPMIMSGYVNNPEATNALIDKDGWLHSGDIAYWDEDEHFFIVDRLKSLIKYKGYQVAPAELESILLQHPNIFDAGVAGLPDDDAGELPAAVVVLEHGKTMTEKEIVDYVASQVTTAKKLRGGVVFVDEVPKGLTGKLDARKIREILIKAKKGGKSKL
Sequence of Vitamin D3 receptor (Homo sapiens) (P11473 whole entry, looked up): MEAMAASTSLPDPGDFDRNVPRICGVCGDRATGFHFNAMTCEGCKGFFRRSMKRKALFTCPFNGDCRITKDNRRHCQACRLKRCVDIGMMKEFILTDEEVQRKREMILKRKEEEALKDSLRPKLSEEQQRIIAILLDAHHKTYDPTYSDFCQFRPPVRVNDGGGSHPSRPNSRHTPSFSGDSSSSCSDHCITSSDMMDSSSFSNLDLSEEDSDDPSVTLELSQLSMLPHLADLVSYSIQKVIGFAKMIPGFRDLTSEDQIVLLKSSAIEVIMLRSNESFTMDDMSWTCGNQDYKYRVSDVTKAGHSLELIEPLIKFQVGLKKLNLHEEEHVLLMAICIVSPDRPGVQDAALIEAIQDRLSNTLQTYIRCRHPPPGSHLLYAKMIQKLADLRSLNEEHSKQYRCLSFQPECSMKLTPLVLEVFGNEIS
Sequence of Peroxisome proliferator-activated receptor delta (Homo sapiens) (Q03181 whole entry, looked up): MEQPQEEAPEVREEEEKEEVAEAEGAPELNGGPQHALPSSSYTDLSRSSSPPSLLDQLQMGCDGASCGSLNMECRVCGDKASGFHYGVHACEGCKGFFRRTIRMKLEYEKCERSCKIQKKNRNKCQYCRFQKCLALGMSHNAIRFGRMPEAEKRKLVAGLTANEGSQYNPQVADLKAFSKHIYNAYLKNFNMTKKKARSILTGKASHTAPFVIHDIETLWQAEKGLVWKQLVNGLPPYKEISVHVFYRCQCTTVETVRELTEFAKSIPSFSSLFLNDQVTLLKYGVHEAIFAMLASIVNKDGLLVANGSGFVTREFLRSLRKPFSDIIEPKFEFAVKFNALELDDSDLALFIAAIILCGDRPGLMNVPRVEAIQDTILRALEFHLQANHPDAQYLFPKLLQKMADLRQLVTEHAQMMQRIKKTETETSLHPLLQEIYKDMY
Sequence of Glucocorticoid receptor (Homo sapiens) (P04150 whole entry, looked up): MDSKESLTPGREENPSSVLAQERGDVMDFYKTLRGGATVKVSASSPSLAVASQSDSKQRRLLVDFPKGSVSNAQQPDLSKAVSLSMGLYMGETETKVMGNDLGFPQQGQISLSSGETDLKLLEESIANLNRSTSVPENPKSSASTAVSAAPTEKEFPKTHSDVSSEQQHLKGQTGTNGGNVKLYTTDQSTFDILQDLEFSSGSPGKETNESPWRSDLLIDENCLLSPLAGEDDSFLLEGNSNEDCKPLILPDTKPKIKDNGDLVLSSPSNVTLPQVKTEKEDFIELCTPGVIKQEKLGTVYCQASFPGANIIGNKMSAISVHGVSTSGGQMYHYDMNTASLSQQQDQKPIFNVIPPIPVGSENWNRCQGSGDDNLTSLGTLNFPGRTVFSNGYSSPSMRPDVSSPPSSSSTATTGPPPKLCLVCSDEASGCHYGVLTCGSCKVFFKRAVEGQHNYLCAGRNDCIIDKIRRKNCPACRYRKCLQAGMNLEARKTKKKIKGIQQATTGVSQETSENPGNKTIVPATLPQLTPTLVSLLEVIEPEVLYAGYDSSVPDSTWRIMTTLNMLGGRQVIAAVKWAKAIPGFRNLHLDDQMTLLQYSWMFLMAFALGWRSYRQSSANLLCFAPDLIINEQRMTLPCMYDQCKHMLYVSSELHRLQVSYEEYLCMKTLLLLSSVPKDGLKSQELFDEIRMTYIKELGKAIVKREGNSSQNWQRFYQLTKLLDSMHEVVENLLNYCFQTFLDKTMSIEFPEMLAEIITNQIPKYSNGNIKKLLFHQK
Sequence of Peroxisome proliferator-activated receptor gamma (Homo sapiens) (P37231 whole entry, looked up): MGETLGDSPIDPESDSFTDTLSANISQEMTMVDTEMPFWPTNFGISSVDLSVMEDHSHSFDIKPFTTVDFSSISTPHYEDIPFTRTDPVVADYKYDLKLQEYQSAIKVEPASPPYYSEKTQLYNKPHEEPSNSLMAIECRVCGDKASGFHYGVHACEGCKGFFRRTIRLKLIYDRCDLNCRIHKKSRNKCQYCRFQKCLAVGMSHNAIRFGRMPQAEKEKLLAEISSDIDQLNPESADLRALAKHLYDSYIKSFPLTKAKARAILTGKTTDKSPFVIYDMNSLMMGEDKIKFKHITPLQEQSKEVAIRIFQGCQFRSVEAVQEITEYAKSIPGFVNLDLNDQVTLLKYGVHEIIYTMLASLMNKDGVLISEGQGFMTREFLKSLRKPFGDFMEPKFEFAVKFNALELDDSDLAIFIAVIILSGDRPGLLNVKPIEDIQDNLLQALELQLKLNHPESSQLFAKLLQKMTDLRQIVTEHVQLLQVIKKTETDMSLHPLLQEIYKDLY
Sequence of Retinoic acid receptor RXR-alpha (Homo sapiens) (P19793 whole entry, looked up): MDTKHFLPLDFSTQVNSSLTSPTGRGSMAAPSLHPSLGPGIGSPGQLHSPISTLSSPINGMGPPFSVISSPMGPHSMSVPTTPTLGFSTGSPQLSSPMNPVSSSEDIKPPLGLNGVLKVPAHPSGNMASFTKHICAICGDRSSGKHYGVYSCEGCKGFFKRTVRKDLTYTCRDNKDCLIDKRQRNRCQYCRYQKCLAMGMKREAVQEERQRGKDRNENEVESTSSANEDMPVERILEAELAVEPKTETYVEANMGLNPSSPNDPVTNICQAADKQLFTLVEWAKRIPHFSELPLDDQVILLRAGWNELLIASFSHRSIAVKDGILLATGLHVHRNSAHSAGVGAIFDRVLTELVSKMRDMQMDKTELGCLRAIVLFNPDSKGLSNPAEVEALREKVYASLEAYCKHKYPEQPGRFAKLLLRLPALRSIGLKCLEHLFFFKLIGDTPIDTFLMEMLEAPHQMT
Sequence of Thyroid hormone receptor beta (Homo sapiens) (P10828 whole entry, looked up): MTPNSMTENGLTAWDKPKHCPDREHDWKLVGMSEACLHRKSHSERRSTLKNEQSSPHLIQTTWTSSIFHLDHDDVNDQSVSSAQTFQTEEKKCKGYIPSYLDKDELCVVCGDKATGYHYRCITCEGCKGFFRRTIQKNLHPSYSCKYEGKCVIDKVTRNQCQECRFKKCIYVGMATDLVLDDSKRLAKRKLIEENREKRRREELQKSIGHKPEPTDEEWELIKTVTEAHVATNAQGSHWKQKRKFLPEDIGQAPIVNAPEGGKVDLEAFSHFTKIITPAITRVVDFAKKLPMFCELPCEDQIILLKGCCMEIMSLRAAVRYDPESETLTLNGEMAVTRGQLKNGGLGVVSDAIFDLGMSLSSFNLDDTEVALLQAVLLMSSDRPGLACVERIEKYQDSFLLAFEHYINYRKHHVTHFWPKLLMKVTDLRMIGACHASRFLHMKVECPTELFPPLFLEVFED
Sequence of Voltage-gated inwardly rectifying potassium channel KCNH2 (Homo sapiens) (Q12809 whole entry, looked up): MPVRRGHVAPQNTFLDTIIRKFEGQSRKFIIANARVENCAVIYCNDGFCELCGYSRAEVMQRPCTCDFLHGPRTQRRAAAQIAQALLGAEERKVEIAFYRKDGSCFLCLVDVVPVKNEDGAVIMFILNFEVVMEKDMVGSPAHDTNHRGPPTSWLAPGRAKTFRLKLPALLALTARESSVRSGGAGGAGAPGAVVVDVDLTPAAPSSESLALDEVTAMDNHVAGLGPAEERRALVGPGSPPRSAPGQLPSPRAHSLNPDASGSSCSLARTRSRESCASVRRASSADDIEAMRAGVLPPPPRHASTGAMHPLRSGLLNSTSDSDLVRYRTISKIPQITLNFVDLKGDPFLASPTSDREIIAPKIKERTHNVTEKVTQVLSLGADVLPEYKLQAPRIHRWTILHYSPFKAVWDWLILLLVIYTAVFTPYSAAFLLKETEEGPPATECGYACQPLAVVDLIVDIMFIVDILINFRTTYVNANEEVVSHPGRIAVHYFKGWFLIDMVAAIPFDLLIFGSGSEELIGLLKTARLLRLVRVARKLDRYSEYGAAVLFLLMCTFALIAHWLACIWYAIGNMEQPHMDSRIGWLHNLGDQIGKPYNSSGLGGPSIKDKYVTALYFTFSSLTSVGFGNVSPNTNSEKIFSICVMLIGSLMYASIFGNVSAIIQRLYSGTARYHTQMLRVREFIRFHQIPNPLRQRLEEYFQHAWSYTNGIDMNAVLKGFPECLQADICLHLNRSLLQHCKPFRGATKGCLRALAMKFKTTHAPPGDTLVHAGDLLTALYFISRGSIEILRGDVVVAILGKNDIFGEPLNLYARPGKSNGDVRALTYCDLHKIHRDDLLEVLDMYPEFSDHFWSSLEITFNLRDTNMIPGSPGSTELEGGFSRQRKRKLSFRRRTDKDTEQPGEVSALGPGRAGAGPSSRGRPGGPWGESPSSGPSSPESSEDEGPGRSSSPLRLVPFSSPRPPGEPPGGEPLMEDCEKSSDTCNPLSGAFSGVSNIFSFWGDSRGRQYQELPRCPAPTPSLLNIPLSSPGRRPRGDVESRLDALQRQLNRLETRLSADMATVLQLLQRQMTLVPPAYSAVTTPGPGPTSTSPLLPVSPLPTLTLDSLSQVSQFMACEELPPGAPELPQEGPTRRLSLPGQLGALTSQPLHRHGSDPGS

Turning to `CCC(=O)O[C@]1(C(=O)CCl)[C@@H](C)C[C@H]2[C@@H]3CCC4=CC(=O)C=C[C@]4(C)[C@@]3(F)[C@@H](O)C[C@@]21C`, the Potency result in assay [1] was “inactive”.
For the molecule `O=C(N[C@H](CO)[C@H](O)c1ccc([N+](=O)[O-])cc1)C(Cl)Cl`, the max response is -4.34% and 5.8% in [2]; -13.6% in assay [6]; -5.3% and -7.21% in assay [9]; 39.9% (inactive) and -11.1% (inactive) in [10]. Further, the molecule was called inactive in assay [3], in assay [4], in [7] and in assay [8]. For the same molecule, the Potency entry in assay [5] and in [12] was “inactive” each time. In addition, the activity change % (negative = inhibition) in assay [11] was 0.142% (inactive) and 20.5% (inactive).
`Cc1ncc([N+](=O)[O-])n1CCO`: the max response in assay [2] was -0.982%; in assay [6], 1.6%; in [9], -7.09%; in assay [10] it was 26.4% (inactive). In addition, the call in assay [3], in [4], in [7] and in assay [8] was inactive. Moreover, the activity change % (negative = inhibition) in assay [11] is -13.7% (inactive). Also, the Potency entry in assay [1], in [12], in [13] and in [14] was “inactive” in each case.
Consider `Cc1cc(NS(=O)(=O)c2ccc(N)cc2)no1`, for which the activation in [15] is 9.43% (inactive). Also, the outcome in assay [16], in assay [4], in assay [17], in [7] and in assay [8] was inactive. Besides, the max response in assay [6] is 12.4%; in [9] it was -9.35%; in assay [10] it was 6.61% (inactive). Also, the activity change % (negative = inhibition) in [11] is -2.53% (inactive). Besides, the Potency result in [13] and in assay [14] was “inactive” in each case.
With `CC[C@H](C)C(=O)O[C@H]1C[C@@H](C)C=C2C=C[C@H](C)[C@H](CC[C@@H]3C[C@@H](O)CC(=O)O3)[C@H]21`, in assay [15], the activation is -4.54% (inactive). In addition, the result in [4] and in assay [17] was inactive. Moreover, the Potency entry in [12], in assay [13], in [14] and in assay [18] was “inactive” in each case.
Take `CC(=O)CC(c1ccccc1)c1c(O)c2ccccc2oc1=O` (stereo not drawn): the max response is 2.14% in [6], -2.55% in [9] and 8.9% (inactive) in assay [10]. The result in [7] was inactive. The activity change % (negative = inhibition) in assay [11] is 9.03% (inactive). The Potency result in [1] and in [12] was “inactive” each time.
As to `CC(=O)[C@H]1CC[C@H]2[C@@H]3CCC4=CC(=O)CC[C@]4(C)[C@H]3CC[C@]12C`, the result in assay [8], in [19] and in assay [20] was inactive. Moreover, in assay [12], the Potency result is “inactive”.
Take `CCc1cc(C(N)=S)ccn1`: the activation in [15] was 1.04% (inactive). Moreover, the outcome in assay [16], in assay [3], in [17], in assay [7] and in [8] was inactive. Also, the max response is -62.7% and 18.6% in assay [2]; -5.67% in assay [6]; -0.783% in assay [9]; 10.8% (inactive) in assay [10]. Besides, the activity change % (negative = inhibition) in [11] is 7% (inactive). Further, the Potency result in [1], in [12], in assay [14] and in assay [18] was “inactive” in each case.
`Cc1noc(NS(=O)(=O)c2ccc(N)cc2)c1C`: the max response in assay [2] was 23.8% and 11.7%; in assay [6], 3.43%; in assay [9] it was 9.97% and -11.9%; in [10] it was 10.6% (inactive) and -8.28% (inactive). The molecule was classed as inactive in assay [3], in assay [4], in assay [7] and in [8]. In addition, the Potency result in assay [5], in assay [1], in assay [12], in assay [13] and in assay [14] was “inactive” each time.

The values are drawn from PubChem BioAssay (NCATS).
